According to the supplement of paper PMC4466140:

Assays:
Assay in all cases: SPOT peptide array binding signal intensity (averaged, normalized) (arbitrary units (background-subtracted, floor 0; scale differs between SH3 domains)); higher = stronger binding of the SH3 domain to the peptide
[1] = biological target: AgAbp1
Outline: (§1)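 GST-fused SH3 domains, from four yeast species, were produced in E. coli BL21(DE3) and captured on glutathione Sepharose. Membranes of cellulose carrying synthetic 15-mer peptides, in which cysteines had been replaced by serines, were exposed to each domain at 10 μg/ml overnight at 4°C in TBS-based blocking buffer. After anti-GST antibody, an HRP anti-mouse secondary and luminol, spots were imaged and quantified using Genespotter. Binding signal is normalized and background-subtracted spot intensity, averaged over replicates, in arbitrary units that differ between domains.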

[2] = biological target: AgBbc1
Outline: as §1

[3] = biological target: AgBem1-D1
Outline: as §1

[4] = biological target: AgBzz1-D1
Outline: as §1

[5] = biological target: AgBzz1-D2
Outline: as §1

[6] = biological target: AgCyk3
Outline: as §1

[7] = biological target: AgFus1
Outline: as §1

[8] = biological target: AgHof1
Outline: as §1

[9] = biological target: AgHse1
Outline: as §1

[10] = biological target: AgLsb1
Outline: as §1

[11] = biological target: AgLsb4
Outline: as §1

[12] = biological target: AgMyo5
Outline: as §1

[13] = biological target: AgNbp2
Outline: as §1

[14] = biological target: AgRvs167
Outline: as §1

[15] = biological target: AgSho1
Outline: as §1

[16] = biological target: AgSla1-D1-D2
Outline: as §1

[17] = biological target: AgSla1-D3
Outline: as §1

[18] = biological target: CaAbp1-D1
Outline: as §1

[19] = biological target: CaAbp1-D2
Outline: as §1

[20] = biological target: CaBbc1
Outline: as §1

[21] = biological target: CaBem1-D1
Outline: as §1

[22] = biological target: CaBzz1-D1
Outline: as §1

[23] = biological target: CaBzz1-D2
Outline: as §1

[24] = biological target: CaCyk3
Outline: as §1

[25] = biological target: CaFus1
Outline: as §1

[26] = biological target: CaHof1
Outline: as §1

[27] = biological target: CaHse1
Outline: as §1

[28] = biological target: CaLsb1
Outline: as §1

[29] = biological target: CaLsb4
Outline: as §1

[30] = biological target: CaMyo5
Outline: as §1

[31] = biological target: CaNbp2
Outline: as §1

[32] = biological target: CaRvs167
Outline: as §1

[33] = biological target: CaRvs167-3
Outline: as §1

[34] = biological target: CaSho1
Outline: as §1

[35] = biological target: CaSla1-D1-D2
Outline: as §1

[36] = biological target: CaSla1-D3
Outline: as §1

[37] = biological target: ScAbp1
Outline: as §1

[38] = biological target: ScBbc1
Outline: as §1

[39] = biological target: ScBem1-D1
Outline: as §1

[40] = biological target: ScBzz1-D1
Outline: as §1

[41] = biological target: ScBzz1-D2
Outline: as §1

[42] = biological target: ScCyk3
Outline: as §1

[43] = biological target: ScFus1
Outline: as §1

[44] = biological target: ScHof1
Outline: as §1

[45] = biological target: ScHse1
Outline: as §1

[46] = biological target: ScLsb1
Outline: as §1

[47] = biological target: ScLsb2
Outline: as §1

[48] = biological target: ScLsb3
Outline: as §1

[49] = biological target: ScLsb4
Outline: as §1

[50] = biological target: ScMyo3
Outline: as §1

[51] = biological target: ScMyo5
Outline: as §1

[52] = biological target: ScNbp2
Outline: as §1

[53] = biological target: ScPex13
Outline: as §1

[54] = biological target: ScRvs167
Outline: as §1

[55] = biological target: ScSho1
Outline: as §1

[56] = biological target: ScSla1-D1-D2
Outline: as §1

[57] = biological target: ScSla1-D3
Outline: as §1

[58] = biological target: SpAbp1-D1
Outline: as §1

[59] = biological target: SpBbc1
Outline: as §1

[60] = biological target: SpBzz1-D1
Outline: as §1

[61] = biological target: SpBzz1-D2
Outline: as §1

[62] = biological target: SpCyk3
Outline: as §1

[63] = biological target: SpHof1
Outline: as §1

[64] = biological target: SpHof1-2
Outline: as §1

[65] = biological target: SpHof1-3
Outline: as §1

[66] = biological target: SpHse1
Outline: as §1

[67] = biological target: SpLsb1
Outline: as §1

[68] = biological target: SpLsb4
Outline: as §1

[69] = biological target: SpMyo1
Outline: as §1

[70] = biological target: SpNbp2
Outline: as §1

[71] = biological target: SpPex13
Outline: as §1

[72] = biological target: SpRvs167
Outline: as §1

[73] = biological target: SpSla1-D1-D2
Outline: as §1

[74] = biological target: SpSla1-D3
Outline: as §1

Q: With TYNRTAFQIPGDQSI as the binder, how does the “SPOT peptide array binding signal intensity” value [1] read?
A: 1

Q: And the “SPOT peptide array binding signal intensity” value [2]?
A: ≤ 0

Q: And the “SPOT peptide array binding signal intensity” value [3]?
A: ≤ 0

Q: What about the “SPOT peptide array binding signal intensity” value [4] of the same binder?
A: 60

Q: What about the “SPOT peptide array binding signal intensity” value [5] of the same binder?
A: ≤ 0

Q: And the “SPOT peptide array binding signal intensity” value [6]?
A: ≤ 0

Q: And the “SPOT peptide array binding signal intensity” value [7]?
A: 0.5

Q: And the “SPOT peptide array binding signal intensity” value [8]?
A: 3.5

Q: And the “SPOT peptide array binding signal intensity” value [9]?
A: ≤ 0

Q: What about the “SPOT peptide array binding signal intensity” value [10] of the same binder?
A: 540

Q: And the “SPOT peptide array binding signal intensity” value [11]?
A: ≤ 0

Q: And the “SPOT peptide array binding signal intensity” value [12]?
A: 2.25

Q: What about the “SPOT peptide array binding signal intensity” value [13] of the same binder?
A: ≤ 0

Q: And the “SPOT peptide array binding signal intensity” value [14]?
A: 1

Q: What about the “SPOT peptide array binding signal intensity” value [15] of the same binder?
A: ≤ 0

Q: What about the “SPOT peptide array binding signal intensity” value [16] of the same binder?
A: ≤ 0

Q: What about the “SPOT peptide array binding signal intensity” value [17] of the same binder?
A: 1

Q: What about the “SPOT peptide array binding signal intensity” value [18] of the same binder?
A: ≤ 0

Q: What about the “SPOT peptide array binding signal intensity” value [19] of the same binder?
A: ≤ 0

Q: And the “SPOT peptide array binding signal intensity” value [20]?
A: 1

Q: What about the “SPOT peptide array binding signal intensity” value [21] of the same binder?
A: ≤ 0

Q: What about the “SPOT peptide array binding signal intensity” value [22] of the same binder?
A: 60.5

Q: And the “SPOT peptide array binding signal intensity” value [23]?
A: 43.5

Q: What about the “SPOT peptide array binding signal intensity” value [24] of the same binder?
A: 1

Q: What about the “SPOT peptide array binding signal intensity” value [25] of the same binder?
A: ≤ 0

Q: What about the “SPOT peptide array binding signal intensity” value [26] of the same binder?
A: 0.5

Q: And the “SPOT peptide array binding signal intensity” value [27]?
A: 2.5

Q: And the “SPOT peptide array binding signal intensity” value [28]?
A: 207

Q: What about the “SPOT peptide array binding signal intensity” value [29] of the same binder?
A: ≤ 0

Q: And the “SPOT peptide array binding signal intensity” value [30]?
A: ≤ 0

Q: What about the “SPOT peptide array binding signal intensity” value [31] of the same binder?
A: ≤ 0

Q: What about the “SPOT peptide array binding signal intensity” value [32] of the same binder?
A: 2.33

Q: What about the “SPOT peptide array binding signal intensity” value [33] of the same binder?
A: 0.5

Q: And the “SPOT peptide array binding signal intensity” value [34]?
A: ≤ 0

Q: What about the “SPOT peptide array binding signal intensity” value [35] of the same binder?
A: ≤ 0

Q: What about the “SPOT peptide array binding signal intensity” value [36] of the same binder?
A: 1.5

Q: What about the “SPOT peptide array binding signal intensity” value [37] of the same binder?
A: ≤ 0

Q: What about the “SPOT peptide array binding signal intensity” value [38] of the same binder?
A: 2.5

Q: And the “SPOT peptide array binding signal intensity” value [39]?
A: 11

Q: What about the “SPOT peptide array binding signal intensity” value [40] of the same binder?
A: 40

Q: And the “SPOT peptide array binding signal intensity” value [41]?
A: 13.5

Q: And the “SPOT peptide array binding signal intensity” value [42]?
A: ≤ 0

Q: What about the “SPOT peptide array binding signal intensity” value [43] of the same binder?
A: ≤ 0

Q: And the “SPOT peptide array binding signal intensity” value [44]?
A: ≤ 0

Q: And the “SPOT peptide array binding signal intensity” value [45]?
A: ≤ 0

Q: What about the “SPOT peptide array binding signal intensity” value [46] of the same binder?
A: 142

Q: What about the “SPOT peptide array binding signal intensity” value [47] of the same binder?
A: 661

Q: And the “SPOT peptide array binding signal intensity” value [48]?
A: ≤ 0

Q: And the “SPOT peptide array binding signal intensity” value [49]?
A: 11.5

Q: And the “SPOT peptide array binding signal intensity” value [50]?
A: 3

Q: What about the “SPOT peptide array binding signal intensity” value [51] of the same binder?
A: 8.5

Q: What about the “SPOT peptide array binding signal intensity” value [52] of the same binder?
A: ≤ 0

Q: What about the “SPOT peptide array binding signal intensity” value [53] of the same binder?
A: ≤ 0

Q: What about the “SPOT peptide array binding signal intensity” value [54] of the same binder?
A: ≤ 0

Q: What about the “SPOT peptide array binding signal intensity” value [55] of the same binder?
A: ≤ 0

Q: And the “SPOT peptide array binding signal intensity” value [56]?
A: ≤ 0

Q: What about the “SPOT peptide array binding signal intensity” value [57] of the same binder?
A: 0.5

Q: And the “SPOT peptide array binding signal intensity” value [58]?
A: ≤ 0

Q: And the “SPOT peptide array binding signal intensity” value [59]?
A: 0.5

Q: What about the “SPOT peptide array binding signal intensity” value [60] of the same binder?
A: 70

Q: What about the “SPOT peptide array binding signal intensity” value [61] of the same binder?
A: ≤ 0

Q: What about the “SPOT peptide array binding signal intensity” value [62] of the same binder?
A: ≤ 0

Q: What about the “SPOT peptide array binding signal intensity” value [63] of the same binder?
A: 1.75

Q: What about the “SPOT peptide array binding signal intensity” value [64] of the same binder?
A: 5.25

Q: What about the “SPOT peptide array binding signal intensity” value [65] of the same binder?
A: 0.25

Q: What about the “SPOT peptide array binding signal intensity” value [66] of the same binder?
A: 50.2

Q: And the “SPOT peptide array binding signal intensity” value [67]?
A: 17.5

Q: What about the “SPOT peptide array binding signal intensity” value [68] of the same binder?
A: ≤ 0

Q: What about the “SPOT peptide array binding signal intensity” value [69] of the same binder?
A: 2.75

Q: And the “SPOT peptide array binding signal intensity” value [70]?
A: ≤ 0

Q: And the “SPOT peptide array binding signal intensity” value [71]?
A: ≤ 0

Q: What about the “SPOT peptide array binding signal intensity” value [72] of the same binder?
A: 0.333

Q: What about the “SPOT peptide array binding signal intensity” value [73] of the same binder?
A: ≤ 0

Q: And the “SPOT peptide array binding signal intensity” value [74]?
A: ≤ 0
